The source of these data is PubChem BioAssay (Tox21).

A short description of experiment [1]: qHTS assay to identify small molecule antagonists of the estrogen related receptor (ERR) signaling pathway from Tox21 library - cell viability counter screen (AID 1224834). Also: nearly all actives have a fitted effect of over 30% in size. Also: potency is read from the fitted curve at half-maximal effect. In short, it runs like this:
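Counter screen run in ERR cells (2,000 cells/well): cells pre-incubated 6 h, then treated with compounds for 17.5 h at 37 C. Fluorescence was read 30 min after CellTiter-Fluor addition.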
(Quantitative high-throughput screening tests each substance at several concentrations.)

Experiment [2] concerns the target Luciferin 4-monooxygenase (Photinus pyralis) (UniProt P08659). Nature of the experiment: qHTS assay to identify small molecule inhibitors of firefly luciferase (AID 1224835). Also: nearly all actives have a fitted effect of over 25% in size. Also: potency is read from the fitted curve at half-maximal effect. As to activity change, negative = inhibition: series mostly up to about 120 µM. In short, it runs like this: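 Quantitative HTS format; KM concentrations of both substrates. Purified P. pyralis FLuc activity quantified from luminescence images.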
A short description of experiment [3]: qHTS assay to identify small molecule antagonists of the constitutive androstane receptor (CAR) signaling pathway - cell viability counter screen (AID 1224837). Also: nearly all actives have a fitted effect of over 45% in size. Also: potency is read from the fitted curve at half-maximal effect. As to activity change, negative = cytotoxicity: series mostly up to about 92 µM. In a few lines: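 CITCO at 50 nM final was added alongside compounds (15 concentrations) to double-stable hCAR/CYP2B6-2.2kb HepG2 cells. Following 23 hr at 37 C, cell viability was quantified by CellTiter-Fluor fluorescence intensity.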

Experiment [4] concerns the target Nuclear receptor subfamily 1 group I member 3 (Homo sapiens) (UniProt Q14994). Put plainly: qHTS assay to identify small molecule antagonists of the constitutive androstane receptor (CAR) signaling pathway (AID 1224838). Also: nearly all actives have a fitted effect of over 40% in size. Also: potency is read from the fitted curve at half-maximal effect. In short, it runs like this:
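Inhibition of CITCO-driven (50 nM final) CYP2B6 reporter expression is measured in HepG2 cells stably carrying hCAR. Fifteen compound concentrations are applied for 24 h at 37 C, followed by luciferase luminescence.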

The target is the same in experiment [5]. Nature of the experiment: qHTS assay to identify small molecule agonists of the constitutive androstane receptor (CAR) signaling pathway (AID 1224839). Also: nearly all actives have a fitted effect of over 15% in size. Also: potency is read from the fitted curve at half-maximal effect. As to activation: series mostly up to about 92 µM. In short, it runs like this: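 Luminescent ONE-Glo read-out after 24 hr, 37 C exposure of double-stable HepG2-CYP2B6-hCAR reporter cells to a 15-point compound series, in the presence of 0.75 uM PK11195 (final).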

Experiment [6] can be described thus: qHTS assay to identify small molecule antagonists of the estrogen related receptor signaling pathway with the pleiotropic PPARgamma coactivator (PGC) from Tox21 10K library - cell viability counter screen (AID 1224840; active = well fitted cell-killing curve with a large enough effect in the repeat runs, not every such curve was filed as active; also: nearly all actives have a fitted effect of over 40% in size; also: potency is read from the fitted curve at half-maximal effect). In short, it runs like this:
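Readout: fluorescence intensity from CellTiter-Fluor after 30 min at 37 C/5% CO2. Preceded by 17.5 h treatment of PGC/ERR cells with DMSO-dissolved compounds, added 6 h post-seeding.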

Experiment [7] addresses Thyrotropin receptor (Homo sapiens) (UniProt P16473). Nature of the experiment: qHTS assay to identify small molecule agonists of the thyroid stimulating hormone receptor (TSHR) signaling pathway (AID 1224843; calls by dose curve; also: nearly all actives have a fitted effect of over 45% in size; also: potency is read from the fitted curve at half-maximal effect). In short, it runs like this: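 Using 15 concentrations per compound in triplicate, cAMP production was monitored in TSHR-HEK293 cells after 30 min compound incubation at RT; HTRF reagents followed, with fluorescence intensity recorded after 1 h.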

Experiment [8] is described as follows: qHTS assay to identify small molecule agonists of the hypoxia (HIF-1) signaling pathway - cell viability counter screen (AID 1224844; calls by dose curve; also: nearly all actives have a fitted effect of over 50% in size; also: potency is read from the fitted curve at half-maximal effect). In a few lines: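 In this counter screen, HRE-bla ME-180 cell viability after 17 hrs of compound exposure at 37C was read by CellTiter-Glo luminescence, multiplexed with the beta-lactamase reporter measurement.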
Experiment [9] can be described thus: qHTS assay to identify small molecule agonists of H2AX (AID 1224845; active = well fitted activation curve with a large enough effect in the signal ratio in the repeat runs, not every such curve was filed as active; the % refers to the signal ratio). In short, it runs like this: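 Wild-type CHO-K1 cells plated overnight, then exposed 3 hr at 37C to compounds at 15 concentrations (0.76% DMSO). Lysed, then HTRF anti-pH2AX(S139)-cryptate/anti-H2AX-d2 detection after 24 hr at room temperature; emissions 665 and 620 nm.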
A short description of experiment [10]: qHTS assay to identify small molecule agonists of the hypoxia (HIF-1) signaling pathway (AID 1224846; active = well fitted activation curve with a large enough effect in the signal ratio in the repeat runs, not every such curve was filed as active; the % refers to the signal ratio). In short, it runs like this: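 ME-180 HRE-bla reporter cells; compounds in DMSO, 17 h at 37C; read-out beta-lactamase via CCF4-AM FRET.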
The nature of experiment [11]: qHTS assay to identify small molecule agonists of the estrogen related receptor signaling pathway with the pleiotropic PPARgamma coactivator (PGC) from Tox21 10K library (AID 1224842). Also: nearly all actives have a fitted effect of over 15% in size. In short, it runs like this:
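PGC/ERR reporter cells (NTP line) were seeded 2,000 per well, rested 6 h at 37 C/5% CO2, then pin-dosed with compounds in DMSO for 18 h at 37 C; luciferase read by One-Glo luminescence after 30 min at room temperature.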

Experiment [12] in a line: qHTS assay to identify small molecule agonists of the constitutive androstane receptor (CAR) signaling pathway - cell viability counter screen (AID 1224836). Also: nearly all actives have a fitted effect of over 45% in size. Also: potency is read from the fitted curve at half-maximal effect. As to viability change, negative = cytotoxic: series mostly up to about 92 µM. In short, it runs like this: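 Cell viability multiplexed with the CAR agonist screen: CellTiter-Fluor fluorescence after 23 hr at 37 C. HepG2-CYP2B6-hCAR cells got compounds at 15 concentrations with PK11195 at 0.75 uM final.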

The nature of experiment [13]: qHTS assay to identify small molecule antagonists of the estrogen related receptor signaling pathway with the pleiotropic PPARgamma coactivator (PGC) from Tox21 10K library (AID 1224841; call rule not given here; also: actives are mostly falling curves and most rising ones were filed inactive; nearly all actives have a fitted effect of over 50% in size; also: potency is read from the fitted curve at half-maximal effect). In a few lines: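 One-Glo luminescence, measured after half an hour at room temperature, quantified reporter output of PGC/ERR cells. These had been plated at 2,000 per well, incubated 6 h, dosed with compounds in DMSO, then kept 18 h at 37 C.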

Records with an inconclusive call do not appear. A number with no mark means an inactive call. The source made the active and inactive calls. Unless noted, calls follow the shape of the dose curve; as a rule, active = well fitted curve in the direction sought with a large enough effect in the repeat runs; inconclusive = weak or mixed curves; inactive = no such curve, though single readings can be large; an effect the other way counts as inactive or inconclusive.
% is scaled to controls: 0 for no effect and ±100 for the full control effect.

Nuclear receptor subfamily 1 group I member 3 (Homo sapiens), sequence (Q14994 whole entry, looked up): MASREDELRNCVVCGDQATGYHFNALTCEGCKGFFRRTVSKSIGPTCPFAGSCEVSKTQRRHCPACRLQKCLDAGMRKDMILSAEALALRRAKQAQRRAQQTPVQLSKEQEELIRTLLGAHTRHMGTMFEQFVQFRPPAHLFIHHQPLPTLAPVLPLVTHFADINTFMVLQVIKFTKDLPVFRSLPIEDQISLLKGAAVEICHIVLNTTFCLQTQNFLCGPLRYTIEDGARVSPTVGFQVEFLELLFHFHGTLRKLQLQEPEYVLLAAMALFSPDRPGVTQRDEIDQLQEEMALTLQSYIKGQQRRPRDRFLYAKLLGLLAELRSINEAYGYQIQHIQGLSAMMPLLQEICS
Thyrotropin receptor (Homo sapiens), sequence (P16473 whole entry, looked up): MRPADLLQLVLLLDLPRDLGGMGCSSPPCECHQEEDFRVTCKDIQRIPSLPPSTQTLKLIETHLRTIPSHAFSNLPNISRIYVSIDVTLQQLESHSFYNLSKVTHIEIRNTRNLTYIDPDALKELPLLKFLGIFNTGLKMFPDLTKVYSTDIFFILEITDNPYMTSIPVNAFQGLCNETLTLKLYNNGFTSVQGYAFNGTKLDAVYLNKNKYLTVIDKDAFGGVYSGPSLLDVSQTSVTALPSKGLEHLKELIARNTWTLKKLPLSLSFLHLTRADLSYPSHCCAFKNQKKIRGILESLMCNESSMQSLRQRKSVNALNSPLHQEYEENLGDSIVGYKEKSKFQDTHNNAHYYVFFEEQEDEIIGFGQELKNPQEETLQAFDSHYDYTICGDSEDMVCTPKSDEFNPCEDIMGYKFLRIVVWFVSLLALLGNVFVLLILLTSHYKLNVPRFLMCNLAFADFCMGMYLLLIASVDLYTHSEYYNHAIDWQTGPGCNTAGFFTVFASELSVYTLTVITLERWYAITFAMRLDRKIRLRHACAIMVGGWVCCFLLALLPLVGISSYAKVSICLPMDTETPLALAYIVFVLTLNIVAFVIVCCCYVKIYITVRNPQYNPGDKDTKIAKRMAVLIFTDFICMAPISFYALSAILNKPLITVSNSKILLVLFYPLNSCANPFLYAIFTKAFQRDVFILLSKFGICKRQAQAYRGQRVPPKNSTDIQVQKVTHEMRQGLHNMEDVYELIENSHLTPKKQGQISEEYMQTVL
Luciferin 4-monooxygenase (Photinus pyralis), sequence (P08659 whole entry, looked up): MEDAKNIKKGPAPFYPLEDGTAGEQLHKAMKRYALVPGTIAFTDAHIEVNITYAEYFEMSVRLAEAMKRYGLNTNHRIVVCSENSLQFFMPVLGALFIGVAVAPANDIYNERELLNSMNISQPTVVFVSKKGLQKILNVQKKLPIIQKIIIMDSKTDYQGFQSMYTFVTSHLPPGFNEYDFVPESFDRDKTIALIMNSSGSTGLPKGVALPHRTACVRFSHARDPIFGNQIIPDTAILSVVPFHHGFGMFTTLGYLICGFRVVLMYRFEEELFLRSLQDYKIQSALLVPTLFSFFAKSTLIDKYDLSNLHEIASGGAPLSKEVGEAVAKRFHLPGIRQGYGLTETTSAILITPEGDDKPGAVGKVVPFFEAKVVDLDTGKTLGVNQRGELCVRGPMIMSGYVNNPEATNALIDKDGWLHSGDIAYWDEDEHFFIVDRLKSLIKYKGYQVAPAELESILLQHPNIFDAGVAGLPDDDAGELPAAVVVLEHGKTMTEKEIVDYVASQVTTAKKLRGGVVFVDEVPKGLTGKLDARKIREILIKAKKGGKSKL

For the compound `CCn1c2ccccc2c2ccccc21`, the Potency result in experiment [1], in [2], in experiment [3], in experiment [4], in experiment [6] and in experiment [7] was “inactive” throughout. Besides, the Potency entry in experiment [8], in experiment [9] and in experiment [10] was “inactive” in each case. Besides, the Potency in experiment [5] is 27.3 µM (active).

As to `CO[Si](OC)(c1ccccc1)c1ccccc1`, the Potency entry in experiment [1], in experiment [2], in experiment [5], in experiment [6], in experiment [11] and in experiment [7] was “inactive” each time.

In the case of `CN(C)CCOc1ccc(/C(=C(/CCCl)c2ccccc2)c2ccccc2)cc1`, the Potency in experiment [1] was 51 µM (active); in experiment [6] it was 57.2 µM (active); in experiment [8], 40.9 µM (active). The Potency entry in experiment [2], in [5], in experiment [11] and in experiment [7] was “inactive” throughout.

As for `C=COCCCC`, the Potency result in experiment [1], in experiment [2], in [3], in experiment [4], in [5] and in experiment [6] was “inactive” each time. The Potency result in experiment [7], in experiment [8], in experiment [9] and in experiment [10] was “inactive” each time.

As for `CC(=O)CC(N)=O`, the Potency entry in experiment [1], in experiment [2], in experiment [12], in experiment [8] and in experiment [10] was “inactive” each time.

Turning to `CCN(CC)c1ccc(C=O)cc1`, the Potency result in experiment [1], in experiment [12], in [3], in experiment [4], in experiment [6] and in [7] was “inactive” each time. In addition, the Potency entry in experiment [8], in experiment [9] and in experiment [10] was “inactive” each time.

For `CC(C)=CCC[C@H](C)CC=O`, the Potency result in experiment [1], in experiment [2], in experiment [3], in experiment [6], in experiment [7] and in [8] was “inactive” in each case. Further, the Potency result in [9] is “inactive”.

Turning to `CCCCCCCCOC(=O)c1cc(O)c(O)c(O)c1`, the figures for the Potency in [1] and in [6] were 24.3 µM (active) and 34.4 µM (active), respectively. Besides, the Potency entry in experiment [2], in experiment [3], in experiment [4], in [5], in [11] and in experiment [7] was “inactive” in each case. Further, the Potency entry in experiment [8] is “inactive”.

On to `CCN(CC)c1ccc(N=Nc2ccccc2)cc1`, for which the Potency in experiment [1] was 24.3 µM (active); in experiment [2] it was 0.502 µM (active); in experiment [5], 13.7 µM (active). The Potency entry in experiment [4] and in [7] was “inactive” in each case.

Turning to `N#Cc1nc(Cl)c(Cl)c(Cl)c1Cl`, the Potency was 27.3 µM (active) in [1]; 24.3 µM (active) in [4]; 15.4 µM (active) in experiment [6]; 12.2 µM (active) in experiment [13]; 34.4 µM (active) in experiment [7]; 34.7 µM (active) in [8]. Also, the Potency result in experiment [2], in [5] and in experiment [11] was “inactive” in each case.

As for `CCN(CC)c1ccc(C=O)c(O)c1`, the Potency entry in experiment [1], in experiment [12], in experiment [3], in experiment [4], in experiment [6] and in [11] was “inactive” in each case. For the same compound, the Potency entry in [7], in [8], in [9] and in experiment [10] was “inactive” each time.

As to `CN(C[C@@H](CC[N+]12CCC(C3CCCCC3)(CC1)CC2)c1ccc(Cl)c(Cl)c1)C(=O)c1cc(C(F)(F)F)cc(C(F)(F)F)c1`, the Potency in [1] was 48.6 µM (active); in experiment [3], 68.6 µM (active); in experiment [4] it was 54.5 µM (active); in experiment [6], 30.6 µM (active); in experiment [8] it was 19.5 µM (active). Further, the Potency entry in experiment [2], in [5], in [13] and in experiment [9] was “inactive” throughout.

On to `Clc1ccc2c(Cl)ccnc2c1`, for which the Potency result in experiment [1], in experiment [12], in [4], in experiment [5], in experiment [6] and in experiment [13] was “inactive” in each case. The Potency entry in experiment [11], in experiment [7], in [8], in experiment [9] and in experiment [10] was “inactive” throughout.

Regarding `O=C(CCN1CCC(c2ccccc2)C1)c1ccc2c(c1)OCCO2` (stereo not drawn), the Potency entry in experiment [1], in experiment [2], in [3], in [4], in [5] and in experiment [7] was “inactive” throughout.

Consider `C=CC(=O)OCC(Br)CBr` (stereo not drawn), for which the Potency entry in [1], in experiment [2], in [3], in experiment [6], in experiment [7] and in experiment [9] was “inactive” throughout.

For the compound `CCCCCCCCCCCC(=O)Cl`, the Potency result in experiment [1], in experiment [3], in experiment [4], in experiment [5], in experiment [7] and in [9] was “inactive” each time. For the same compound, the Potency result in experiment [10] is “inactive”. Besides, in experiment [2], the Potency is 39.9 µM (active).

Turning to `C=C[Si](C)(C)Cl`, the viability change, negative = cytotoxic in experiment [1] is 5.38% [at 8.39 µM]. Besides, in experiment [2], the activity change, negative = inhibition is 5.1% [at 10.5 µM]. Besides, the results for the activation in [7] and in experiment [10] were -10.3% [at 8.39 µM] and 0.268% [at 7.01 µM], respectively. The activity change, negative = cytotoxicity in experiment [8] is -0.253% [at 6.97 µM]. Moreover, in experiment [9], the activation (H2AX phosphorylation) is 0.0782% [at 14 µM].

In the case of `CCCCCCCCSCc1cc(C)c(O)c(CSCCCCCCCC)c1`, the Potency result in experiment [1], in [2], in experiment [3], in experiment [4], in experiment [5] and in experiment [6] was “inactive” each time. In addition, the Potency result in experiment [13], in experiment [11], in [7], in experiment [8], in [9] and in experiment [10] was “inactive” each time.

With `O=C1c2ccccc2C(=O)c2c(Cl)cccc21`, the Potency result in [1], in [2], in [3], in experiment [4], in [13] and in experiment [7] was “inactive” throughout. The Potency entry in [10] is “inactive”. The Potency in experiment [5] is 28.9 µM (active).

Take `CCOc1nc(F)cc2nc(S(=O)(=O)Nc3c(Cl)cccc3C(=O)OC)nn12`: the Potency entry in experiment [1], in experiment [12], in experiment [4], in experiment [5], in experiment [6] and in experiment [7] was “inactive” each time. Also, the Potency entry in experiment [9] and in [10] was “inactive” in each case.

In the case of `c1ccc(-c2nc3ccccc3[nH]2)cc1`, the Potency result in [1], in experiment [6], in [8], in experiment [9] and in [10] was “inactive” throughout. For the same compound, the Potency in experiment [2] is 5.64 µM (active).

Consider `CCNc1nc(NC(C)(C)C)nc(OC)n1`, for which the Potency result in experiment [1], in [2], in experiment [4], in experiment [6], in [7] and in experiment [8] was “inactive” each time. Also, the Potency entry in experiment [9] and in experiment [10] was “inactive” in each case. Moreover, in [5], the Potency was 30.6 µM (active).

For `CC1(C)[C@H]2CC[C@]1(C)C(=O)C2`, the Potency result in experiment [1], in experiment [2], in [3], in experiment [4], in [5] and in experiment [6] was “inactive” throughout. For the same compound, the Potency entry in [13], in experiment [11], in [7], in experiment [8], in [9] and in experiment [10] was “inactive” in each case.

For `NCc1ccco1`, the Potency result in experiment [1], in experiment [2], in [4], in experiment [5], in [6] and in experiment [7] was “inactive” throughout. Moreover, the Potency entry in [8], in [9] and in experiment [10] was “inactive” throughout.

As to `O=C1C=CC(=O)N1c1cccc(N2C(=O)C=CC2=O)c1`, the Potency was 54.5 µM (active) in [1]; 61.1 µM (active) in experiment [12]; 61.1 µM (active) in experiment [3]; 61.1 µM (active) in experiment [4]; 34.4 µM (active) in experiment [6]; 77 µM (active) in [13]. For the same compound, the values for the Potency in experiment [7] and in experiment [8] were 5.45 µM (active) and 11 µM (active), respectively. The Potency entry in experiment [5], in experiment [11] and in experiment [9] was “inactive” throughout.
